Experimental data taken from PubChem BioAssay (NCATS).
“And” between values parts separate entries of the source, which are not always exact repeats. Equal entries are not always repeated. Results filed as inconclusive are left out. The source made the active and inactive calls. Calls come from the whole dose curve; as a rule, active = well fitted curve in the direction sought with a large enough effect; inconclusive = small, poorly fitted or top-dose-only effect, or another doubt; inactive = no such curve, though single readings can be large; an effect the other way counts as inactive or inconclusive.

Legend:
Es-2 = test: Primary qHTS to identify gynecologic anti-cancer compounds using libraries of approved drugs and bioactive compounds (AID 1345084); details: Gynecologic cancer cell panel viability, ATPlite luminescence, 48 h; series mostly up to 57.5 µM; note: nearly all actives have a fitted effect of over 55% in size
Summary of the method: (§1)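 Measured: luminescence after ATPlite addition (15 min, RT). Exposure: 48 h, 37 C, 5% CO2.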

HeLa = test: as above; details: Gynecologic cancer cell panel viability, ATPlite luminescence, 48 h; series mostly up to 57.5 µM
Summary of the method: as §1

Hek293T = test: as above; details: Gynecologic cancer cell panel viability, ATPlite luminescence, 48 h, control line for the selectivity index; series mostly up to 57.5 µM
Summary of the method: as §1

OV90 = test: as above; details: Gynecologic cancer cell panel viability, ATPlite luminescence, 48 h; series mostly up to 57.5 µM
Summary of the method: as §1

PA-1 = test: as above; details: Gynecologic cancer cell panel viability, ATPlite luminescence, 48 h; series mostly up to 57.5 µM
Summary of the method: as §1

SKOV3 = test: as above; details: Gynecologic cancer cell panel viability, ATPlite luminescence, 48 h; series mostly up to 57.5 µM
Summary of the method: as §1

Tov-21-G = test: as above; details: Gynecologic cancer cell panel viability, ATPlite luminescence, 48 h; series mostly up to 57.5 µM
Summary of the method: as §1

Tov112D = test: as above; details: Gynecologic cancer cell panel viability, ATPlite luminescence, 48 h; series mostly up to 57.5 µM
Summary of the method: as §1

JEG-3 = test: as above; details: Gynecologic cancer cell panel viability, ATPlite luminescence, 48 h; series mostly up to 57.5 µM
Summary of the method: as §1

[1] = Drug repurposing screens with cells derived from glioblastoma tumor samples (AID 1345199); details: GBM patient neurospheres viability, ATP luminescence, 48 h; note: nearly all actives have a fitted effect of over 40% in size
Summary of the method: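 Primary testing used CD133+ neurospheres from four GBM patients, seven concentrations, 48 h exposure and ATP-based viability; confirmation added three slower-growing patient lines.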

[2] = at 45.9 µM (top of the series), tumour line B
[3] = at 45.9 µM (top of the series), tumour line D
[4] = at 46 µM (top of the series), tumour line A
% is set by controls: 0 for no effect and ±100 for the full control effect; potency is the fitted concentration of half-maximal effect.

CC(O)(CS(=O)(=O)c1ccc(F)cc1)C(=O)Nc1ccc(C#N)c(C(F)(F)F)c1 (centres undefined)
inactive: Potency (Es-2) | Potency (HeLa) | Potency (Hek293T) | Potency (OV90) | Potency (PA-1) | Potency (SKOV3) | Potency (Tov-21-G) | Potency (Tov112D)

O=C(O)C(=O)c1cn(Cc2ccccc2)c2ccc(-c3ccc(OC(F)(F)F)cc3)cc12
inactive: Potency (Es-2) | Potency (HeLa) | Potency (Hek293T) | Potency (OV90) | Potency (PA-1) | Potency (SKOV3) | Potency (Tov-21-G) | Potency (Tov112D)

CC(CCc1ccccc1)NC(C)C(O)c1ccc(O)cc1 (centres undefined)
inactive: Potency (Es-2) | Potency (HeLa) | Potency (Hek293T) | Potency (JEG-3) | Potency (SKOV3) | Potency (Tov-21-G) | Potency (Tov112D) | activity, negative = cell killing [1, 2] -9.92% | activity, negative = cell killing [1, 3] 2.61%
active: Potency ([1]; tumour line A) 14100 nM

O=C1CC[C@@]2(O)[C@H]3Cc4ccc(O)c5c4[C@@]2(CCN3CC2CC2)[C@H]1O5
inactive: Potency (Es-2) | Potency (HeLa) | Potency (Hek293T) | Potency (OV90) | Potency (PA-1) | Potency (SKOV3) | Potency (Tov-21-G) | Potency (Tov112D) | activity, negative = cell killing [1, 2] 1.04% | activity, negative = cell killing [1, 3] -3.21%

Oc1ccc(Cl)cc1Cc1ccccc1
inactive: Potency (Es-2) | Potency (HeLa) | Potency (Hek293T) | Potency (JEG-3) | Potency (PA-1) | Potency (SKOV3) | Potency (Tov-21-G) | Potency (Tov112D) | activity, negative = cell killing [1, 2] -24.8%

C[C@]12CCC(=O)C(O)=C1CC[C@@H]1[C@@H]2CC[C@]2(C)C(=O)CC[C@@H]12
inactive: Potency (Es-2) | Potency (HeLa) | Potency (Hek293T) | Potency (OV90) | Potency (PA-1) | Potency (SKOV3) | Potency (Tov-21-G) | Potency (Tov112D)

NCC1(CC(=O)O)CCCCC1
inactive: Potency (Es-2) | Potency (HeLa) | Potency (Hek293T) | Potency (JEG-3) | Potency (OV90) | Potency (PA-1) | Potency (SKOV3) | Potency (Tov-21-G) | Potency (Tov112D) | activity, negative = cell killing ([1]; at 21.2 µM (top of the series), tumour line B) -18.9% | activity, negative = cell killing ([1]; at 21.2 µM (top of the series), tumour line D) -10.4% | activity, negative = cell killing ([1]; at 21.3 µM (top of the series), tumour line A) -25.7%

CN1C[C@H](CNC(=O)OCc2ccccc2)C[C@@H]2c3cccc4c3c(cn4C)C[C@H]21
inactive: Potency (Es-2) | Potency (HeLa) | Potency (Hek293T) | Potency (JEG-3) | Potency (OV90) | Potency (PA-1) | Potency (Tov-21-G) | Potency (Tov112D)

FC(F)(F)c1cccc(C2=CCN(CCc3ccc4ccccc4c3)CC2)c1
inactive: Potency (Es-2) | Potency (HeLa) | Potency (Hek293T) | Potency (JEG-3) | Potency (OV90) | Potency (PA-1) | Potency (Tov-21-G) | Potency (Tov112D)

C=CCN1CC[C@]23c4c5ccc(O)c4O[C@H]2C(=O)CC[C@@]3(O)[C@H]1C5
inactive: Potency (Es-2) | Potency (HeLa) | Potency (Hek293T) | Potency (OV90) | Potency (PA-1) | Potency (SKOV3) | Potency (Tov-21-G) | Potency (Tov112D) | activity, negative = cell killing [1, 3] -22.2% | activity, negative = cell killing [1, 4] 15.9%

C[C@@H]1O[C@@H](O[C@H]2C[C@@H](O)[C@]3(CO)[C@H]4[C@H](O)C[C@]5(C)[C@@H](C6=CC(=O)OC6)CC[C@]5(O)[C@@H]4CC[C@]3(O)C2)[C@H](O)[C@H](O)[C@H]1O
active: Potency (Es-2) 316 nM and 141 nM | Potency (HeLa) 224 nM and 158 nM | Potency (Hek293T) 282 nM and 178 nM | Potency (JEG-3) 355 nM | Potency (OV90) 447 nM and 794 nM | Potency (PA-1) 316 nM and 141 nM | Potency (SKOV3) 251 nM and 158 nM | Potency (Tov-21-G) 251 nM and 141 nM | Potency (Tov112D) 89.1 nM and 100 nM | Potency ([1]; tumour line A) 158 nM | Potency ([1]; tumour line B) 112 nM | Potency ([1]; tumour line D) 398 nM

Nc1ccncc1
inactive: Potency (Es-2) | Potency (HeLa) | Potency (Hek293T) | Potency (JEG-3) | Potency (OV90) | Potency (PA-1) | Potency (SKOV3) | Potency (Tov-21-G) | Potency (Tov112D) | activity, negative = cell killing [1, 2] -0.63% | activity, negative = cell killing [1, 3] -4.86% | activity, negative = cell killing [1, 4] -29.8%

CCN(C(C)=O)c1cccc(-c2ccnc3c(C#N)cnn23)c1
inactive: Potency (Es-2) | Potency (HeLa) | Potency (Hek293T) | Potency (OV90) | Potency (PA-1) | Potency (SKOV3) | Potency (Tov-21-G) | Potency (Tov112D) | activity, negative = cell killing [1, 2] -13.5% | activity, negative = cell killing [1, 3] -2.81%

Cc1ccc(S(=O)(=O)N[C@@H](CCCCN)C(=O)CCl)cc1
inactive: Potency (Es-2) | Potency (HeLa) | Potency (Hek293T) | Potency (OV90) | Potency (PA-1) | Potency (SKOV3) | Potency (Tov-21-G) | Potency (Tov112D) | activity, negative = cell killing [1, 2] -22.5%

COc1ccc(C(CN(C)C)C2(O)CCCCC2)cc1 (centres undefined)
inactive: Potency (Es-2) | Potency (HeLa) | Potency (Hek293T) | Potency (JEG-3) | Potency (OV90) | Potency (PA-1) | Potency (SKOV3) | Potency (Tov-21-G) | Potency (Tov112D) | activity, negative = cell killing [1, 2] -10.5% | activity, negative = cell killing [1, 3] 1.59% | activity, negative = cell killing [1, 4] -20%

O=c1[nH]c2ccccc2n1CCCN1CCC(n2c(=O)[nH]c3cc(Cl)ccc32)CC1
inactive: Potency (Es-2) | Potency (HeLa) | Potency (Hek293T) | Potency (OV90) | Potency (PA-1) | Potency (SKOV3) | Potency (Tov-21-G) | Potency (Tov112D) | activity, negative = cell killing [1, 2] -24.9%
active: Potency ([1]; tumour line A) 2820 nM

CC(=O)[C@H]1CC[C@H]2[C@@H]3CC[C@H]4C[C@](C)(O)CC[C@]4(C)[C@H]3CC[C@]12C
inactive: Potency (Es-2) | Potency (HeLa) | Potency (Hek293T) | Potency (OV90) | Potency (PA-1) | Potency (SKOV3) | Potency (Tov-21-G) | Potency (Tov112D) | activity, negative = cell killing [1, 2] -20.7%

c1ccc(C2CC2)c(OCC2=NCCN2)c1
inactive: Potency (Es-2) | Potency (HeLa) | Potency (Hek293T) | Potency (JEG-3) | Potency (OV90) | Potency (SKOV3) | Potency (Tov-21-G) | Potency (Tov112D) | activity, negative = cell killing [1, 2] -20.7% | activity, negative = cell killing [1, 3] -19.1%
active: Potency ([1]; tumour line A) 11200 nM

C[C@]12CC[C@H]3[C@@H](CCC4=CC(=O)CC[C@@H]43)[C@@H]1CC[C@@H]2OC(=O)CCc1ccccc1
inactive: Potency (Es-2) | Potency (Hek293T) | Potency (JEG-3) | Potency (OV90) | Potency (SKOV3) | Potency (Tov-21-G) | Potency (Tov112D)
active: Potency (HeLa) 3.55 µM
